Laboratory results: ChEMBL document CHEMBL3988442, “University of Dundee, Small-Polar-MMV Screening Library” (2021)
Hit rate of the full screen: of about 48,000 compounds, about 13,000 (27%) showed an effect of 50% or more. The list shows a part of the results.

Tested on: Wolbachia pipientis
Assay: Anti-Wolbachia Cell-Based Screen
Type: functional
Parameters: scale not given: in the data most compounds retested in dose-response had high values
Conditions: 5 µM

Row | SMILES | Percent Effect [%]
1 | CCC(=O)NC1CCCN(Cc2ccc(NC(C)=O)cc2)C1 (configuration not stated) | 21.19
2 | Cn1nccc1-c1ncc2c(c1C(=O)O)CCN(Cc1ccncc1)C2.O=C(O)C(F)(F)F.O=C(O)C(F)(F)F | -6.643
3 | COc1cccc(-c2cc(NCC(=O)O)nc3[nH]ccc23)n1 | -3.915
4 | Cn1cc(C(=O)N2CC[C@@]3(O)CCN(C(=O)C4CCC4)C[C@H]3C2)cn1 | -11.15
5 | COCCn1c2c(ccc1=O)CC(NCc1cccnc1OC)CC2.O=C(O)C(F)(F)F.O=C(O)C(F)(F)F (configuration not stated) | 97.75
6 | Cc1ccc(F)cc1CC(=O)N1CC[C@@]2(O)CCNC[C@H]2C1 | -17.57
7 | Cn1cccc1C(=O)NCc1cnc2n1CCN(CC1CCOCC1)C2.O=C(O)C(F)(F)F | 19.82
8 | CCn1ccnc1CN1CCN(CCOc2cccc(C#N)c2)CC1 | -6.749
9 | COCCN(C)C[C@@H]1CN(C(=O)c2ccc(C)cc2)C[C@@H]1CO | 166.3
10 | CN(C)Cc1ccc(C2CCCCN2C(=O)c2ncccc2O)cc1 (configuration not stated) | 1.796
11 | CC(C)N(C)Cc1cnc2n1CCN(Cc1ccsc1)C2.O=C(O)C(F)(F)F.O=C(O)C(F)(F)F | 107.2
12 | Cc1sc2nc(CCN)nc(N3CCS(=O)(=O)CC3)c2c1C | 5.115
13 | O=C(CC1CCCO1)NCCc1ccc(Br)cc1F (configuration not stated) | 2.724
14 | CC(C)c1ncc(CN2C[C@@H](CN3CCC(CO)CC3)[C@@H](CO)C2)cn1 | 1.413
15 | Cc1nc(NC2CCCC2)cc(C2CCN2C(=O)c2cnn(C)c2)n1 (configuration not stated) | 99.12
16 | CN(C)c1cccc(C(=O)N2CCc3ccc(=O)[nH]c3CC2)c1 | -3.419

Row | SMILES | Percent Effect [%]
17 | N#Cc1ccc(N2CCCC(CO)(CCOc3ccccc3)C2)nc1 (configuration not stated) | -8.429
18 | Cc1nc(CCN2CCC(Oc3ccccc3F)CC2)c(C)s1 | 0
19 | O=S(=O)(C1CC1)N1CCc2ncc(Cn3cncn3)n2CC1 | -7.39
20 | CCc1ccc(C(=O)Nc2ccc(CC3CC(=O)NC3=O)cc2)s1 (configuration not stated) | -2.558
21 | COc1ccc(CN2CCN(c3nccnc3OC)CC2=O)cc1 | -6.7
22 | COc1ccc(CN2CCO[C@H]3[C@H](Oc4ccccn4)CC[C@@H]32)cc1.O=C(O)C(F)(F)F.O=C(O)C(F)(F)F | -1.108
23 | O=C([C@H]1CCCO1)N1CCN(Cc2cccnc2)c2ncccc2C1 | 109.6
24 | CC(C)(C)c1cc(NC(=O)CN2CCCC2Cn2cccn2)on1 (configuration not stated) | 83.96
25 | Cc1nc(C)c(C(=O)N2CCc3nc4c(C)csc4c(=O)n3CC2)s1.Cl | 93.57
26 | CNC(=O)C(C)(C)N1CCC[C@H]1C(=O)NC1CCCC1 | 1.106
27 | Cc1cc(C)n(-c2ccc(C(C)NS(=O)(=O)CCCS(C)(=O)=O)cc2)n1 (configuration not stated) | 5.826
28 | Cc1ccc(C(=O)N2CCc3ncnc(-c4cnn(C)c4)c3CC2)o1 | 96.64
29 | Cc1cc(CN(C)C(=O)C2CCS(=O)(=O)C2)no1 (configuration not stated) | 3.983
30 | O=C(c1c[nH]c(=O)[nH]1)N1CCc2ccccc21 | 14.35
31 | CC(C)(C)N1CC(C(=O)NCc2nc(C3CCCCC3)no2)CC1=O (configuration not stated) | -1.29
32 | COc1ccccc1OC1CN(C(=O)C2CNCC(=O)N2)C1 (configuration not stated) | 3.442
